From PubChem BioAssay
In the library only some 12% were active in any assay of this set; here they are far more common.
JMJD2A Tudor = JMJD2A Tudor domain (human) inhibition; O75164; AlphaScreen JMJD2A-Tudor / H3K4me3 peptide binding; Potency, µM (top dose mostly 114 µM), inactives show top-dose activity change, negative = inhibition, hits mostly inhibitors; 4.4% of 390,000 active; also: % is scaled to controls: 0 for no effect and ±100 for the full control effect; nearly all actives have a fitted effect of over 50% in size
G9a inh = blocks human histone lysine methyltransferase G9a; Q96KQ7; G9a H3K9 monomethylation, AlphaScreen, 2 h; 8.8% of 350,000 active; Potency, µM (top dose mostly 102 µM), inactives show top-dose activity, negative = inhibition, usual class: inhibitors; also: % is scaled to controls: 0 for no effect and ±100 for the full control effect; nearly all actives have a fitted effect of over 75% in size
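Methyltransferase reactions run at room temperature for 2 h (20 nM enzyme, 500 nM biotin-H3K9 peptide, 20 uM SAM) after a 15 min compound preincubation; product detected by AlphaScreen beads and anti-H3K9me1 antibody.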
BAZ2B inh = inhibitors of human BAZ2B bromodomain. Q9UIF8. AlphaScreen BAZ2B-H3K14Ac peptide displacement. Potency, µM (doses to about 114 µM), for the others: top-dose activity change, negative = inhibition, most hits filed as inhibitors. 4.4% of 360,000 active. AID 504333; also: % is scaled to controls: 0 for no effect and ±100 for the full control effect; nearly all actives have a fitted effect of over 60% in size
Target sequence (Q9UIF8 whole entry, looked up): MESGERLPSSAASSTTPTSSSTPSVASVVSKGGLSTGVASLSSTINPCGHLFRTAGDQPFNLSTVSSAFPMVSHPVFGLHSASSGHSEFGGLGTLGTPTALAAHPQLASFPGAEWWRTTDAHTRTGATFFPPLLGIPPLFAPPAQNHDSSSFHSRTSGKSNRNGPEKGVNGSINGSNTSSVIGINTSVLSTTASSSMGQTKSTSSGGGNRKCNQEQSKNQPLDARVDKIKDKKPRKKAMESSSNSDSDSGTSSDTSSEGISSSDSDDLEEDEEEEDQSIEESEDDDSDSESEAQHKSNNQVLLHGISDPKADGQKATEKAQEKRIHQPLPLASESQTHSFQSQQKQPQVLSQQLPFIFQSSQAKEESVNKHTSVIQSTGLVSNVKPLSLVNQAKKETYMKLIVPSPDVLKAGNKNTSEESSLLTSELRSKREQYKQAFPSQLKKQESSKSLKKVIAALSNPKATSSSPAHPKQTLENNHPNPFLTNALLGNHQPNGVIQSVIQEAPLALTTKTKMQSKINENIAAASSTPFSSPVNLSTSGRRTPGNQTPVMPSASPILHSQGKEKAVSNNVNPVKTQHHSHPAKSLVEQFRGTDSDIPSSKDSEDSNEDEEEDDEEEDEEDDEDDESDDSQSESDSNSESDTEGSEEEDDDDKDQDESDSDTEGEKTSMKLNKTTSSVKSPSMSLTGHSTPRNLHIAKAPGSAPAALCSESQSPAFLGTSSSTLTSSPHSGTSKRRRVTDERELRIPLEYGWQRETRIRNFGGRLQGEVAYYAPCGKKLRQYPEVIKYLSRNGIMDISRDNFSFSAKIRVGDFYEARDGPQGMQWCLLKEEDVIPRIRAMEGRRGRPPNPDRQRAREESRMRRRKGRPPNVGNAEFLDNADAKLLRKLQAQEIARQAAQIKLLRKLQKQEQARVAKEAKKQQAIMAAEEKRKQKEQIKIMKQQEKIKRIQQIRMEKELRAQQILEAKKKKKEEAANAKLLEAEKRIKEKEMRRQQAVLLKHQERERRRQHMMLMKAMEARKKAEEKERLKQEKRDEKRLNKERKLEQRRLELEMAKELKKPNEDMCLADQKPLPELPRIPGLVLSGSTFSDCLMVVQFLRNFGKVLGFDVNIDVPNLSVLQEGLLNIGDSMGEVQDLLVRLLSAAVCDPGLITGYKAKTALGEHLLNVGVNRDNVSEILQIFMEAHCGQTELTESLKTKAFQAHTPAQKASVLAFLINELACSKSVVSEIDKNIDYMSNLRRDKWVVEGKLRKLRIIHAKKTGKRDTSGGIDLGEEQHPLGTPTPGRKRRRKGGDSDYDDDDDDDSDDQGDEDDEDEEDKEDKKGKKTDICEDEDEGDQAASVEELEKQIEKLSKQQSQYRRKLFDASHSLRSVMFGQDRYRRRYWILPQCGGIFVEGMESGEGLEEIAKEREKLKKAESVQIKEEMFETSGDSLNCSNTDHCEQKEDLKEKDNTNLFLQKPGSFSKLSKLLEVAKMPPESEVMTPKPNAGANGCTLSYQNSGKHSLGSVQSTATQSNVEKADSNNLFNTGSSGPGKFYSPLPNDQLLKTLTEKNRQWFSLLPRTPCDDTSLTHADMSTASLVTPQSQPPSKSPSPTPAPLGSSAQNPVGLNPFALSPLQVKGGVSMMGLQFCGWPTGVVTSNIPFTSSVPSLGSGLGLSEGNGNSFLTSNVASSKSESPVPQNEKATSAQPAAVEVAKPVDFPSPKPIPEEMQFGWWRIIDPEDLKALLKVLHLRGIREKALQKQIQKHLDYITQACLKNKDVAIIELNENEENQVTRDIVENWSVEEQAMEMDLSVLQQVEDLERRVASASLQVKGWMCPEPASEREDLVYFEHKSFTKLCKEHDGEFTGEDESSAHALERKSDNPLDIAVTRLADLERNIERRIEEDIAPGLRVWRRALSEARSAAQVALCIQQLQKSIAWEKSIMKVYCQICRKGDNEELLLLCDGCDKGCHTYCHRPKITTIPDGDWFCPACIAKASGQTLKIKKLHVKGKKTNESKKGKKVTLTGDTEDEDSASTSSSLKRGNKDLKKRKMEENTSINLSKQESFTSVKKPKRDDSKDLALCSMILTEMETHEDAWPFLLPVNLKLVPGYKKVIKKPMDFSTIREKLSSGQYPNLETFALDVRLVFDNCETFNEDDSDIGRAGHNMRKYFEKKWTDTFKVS
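Protein-peptide AlphaScreen: BAZ2B 50 nM, b-H3K14Ac 50 nM, 1x PBS pH 7.4 + 0.01% Tween-20. Preincubation 30 min RT; cpd 30 min RT (top 110 uM); beads 20 min RT, light-protected.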
Sfp PPTase inh = blocks B. subtilis Sfp PPTase activity; Biochemical Sfp PPTase activity, qHTS; Potency, µM, inactives show largest response in the series, negative = inhibition, actives largely listed as inhibitors; 3.5% of 310,000 active; Q9F4F7;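 also: the enzyme is Sfp with the accession as filed and its product quenches rhodamine fluorescence; 0% = enzyme reaction without inhibitor and -100% = no enzyme wells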
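Fluorescence-quenching assay with 15 nM Sfp, 5 uM rhodamine-CoA and 12.5 uM BHQ-2-labelled ybbR peptide in pH 7.6 Hepes/MgCl2 buffer. Enzyme was pre-incubated with compound for 15 min at room temperature. Rate was taken from the 30-min fluorescence change (525/598 nm).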
L3MBTL1 block = inhibitors of human L3MBTL1. AID 485360. Q9Y468. Potency, µM (highest dose often 57.1 µM), without a hit: at the highest dose activity, negative = inhibition, hits mostly inhibitors. 0.66% of 230,000 active. AlphaScreen L3MBTL1–H3K9me1 peptide binding; also: % is scaled to controls: 0 for no effect and ±100 for the full control effect; nearly all actives have a fitted effect of over 60% in size
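First, the protein-peptide complex forms for 30 min at room temperature (L3MBTL1 50 nM, biotinylated H3K9me1 peptide 75 nM). Next, compounds are pin-transferred and incubated 30 min. Finally, AlphaScreen beads are added and read after 30 min.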
HP1b binding inh = blocks HP1-beta chromodomain binding to methylated histone tails. AlphaScreen HP1-beta / biotin-H3K9me3 peptide binding. Potency, µM (highest dose often 114 µM), for the others: top-dose activity change, negative = inhibition, actives largely listed as inhibitors. 0.56% of 390,000 active. AID 540317; also: nearly all actives have a fitted effect of over 70% in size
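AlphaScreen: HP1-beta (50 nM) preformed 30 min with biotin-H3(1-18)K9me3 peptide (50 nM) in PBS pH 7.4, 0.01% Tween-20. Compound added for 30 min at RT, then streptavidin donor/nickel chelate acceptor beads (10 ug/mL) for 30 min.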
An asterisk follows results filed as active; ? = inconclusive; nt = not tested or not shown; [ ] = another dose, or the depositor's remark. Calls follow the shape of the dose curve; as a rule, active = well fitted curve in the direction sought with a large enough effect; inconclusive = small, poorly fitted or top-dose-only effect, or another doubt; inactive = no such curve, though single readings can be large; an effect the other way counts as inactive or inconclusive. Potency is read from the fitted curve at half-maximal effect.

SMILES	JMJD2A Tudor	G9a inh	BAZ2B inh	Sfp PPTase inh	L3MBTL1 block	HP1b binding inh
CC(=O)c1csc(-c2cccc(-c3nc4ccc(Cl)cn4c3NC3CCCCC3)c2)c1	?	2%[2.33 µM]	56µM*	nt	1%	-7%
CCc1ccccc1NNC(=O)c1snnc1C	-7%	2.8µM*	-12%	?	0%	12%
CCCCCCSc1nnc(-c2cnn(-c3ccccc3)c2-n2cccc2)n1C	-17%	40µM*	-29%	-13%	nt	9%
COc1cccc(-c2csc(N3CCN(CC(=O)Nc4ccc5c(c4)OCO5)CC3)n2)c1	-33%	?	?	-5%	nt	-19%
Cc1ccc(CN2CCc3nc(N4CCN(C)CC4)ncc3C2)s1	?	?	?	nt	nt	31%
CC(/C=C1\N=C(SCc2ccccc2Cl)SC1=O)=C\c1ccccc1	56µM*	-12%	?	-4%	-3%	?
COc1ccc(C(=O)NC(=S)NNC(=O)[C@H]2C[C@@H]2c2ccccc2)cc1OC	-25%	45µM*	0%	-4%	2%	-3%
COc1cc(OC)cc(C(=O)NC2CCSC2=O)c1 (centres undefined)	-20%	20%[59 µM]	nt	7%	-4%	17%
COc1ccc(-n2nc(C(=O)N3CCN(c4cccc(C)c4C)CC3)c3c4ccccc4n(C)c3c2=O)cc1Cl	-15%	-5%[59 µM]	nt	nt	nt	21%
COC(=O)c1ccccc1NC(=O)CSc1ncn[nH]1	-12%	nt	5%	8%	nt	38%
COC(=O)c1ccc([C@@H]2Nc3c(cccc3C(F)(F)F)[C@@H]3C=CC[C@@H]32)cc1	26%	47%[59 µM]	62%	nt	nt	123%
COc1ccc(CC(=O)Nc2c(C(=O)N3CCN(c4ccccc4)CC3)oc3ccccc23)cc1OC	?	71µM*	-39%[57.1 µM]	10%	nt	3%
Cc1cc(C(=O)COC(=O)C2=COCCO2)c(C)n1-c1cccc(F)c1	-34%	56µM*	?	nt	3%	-17%
Cc1ccc(S(=O)(=O)N2CCCC(C(=O)NC3CCCC3)C2)cc1Cl (centres undefined)	-5%	9%	-3%	20%	nt	38%
COC1=C(N)C(=O)c2nc(-c3nc(C(=O)O)c(C)c(-c4ccc(OC)c(OC)c4O)c3N)ccc2C1=O	89µM*	?	2%	3.5µM*	20µM*	-23%
COCCCNC(=S)N/N=C/c1ccc(O)cc1O	50µM*	4%	6.3µM*	20%	?	16%
O=C1N(Cc2cccnc2)C[C@@H]2C[C@@H](c3ccc(-c4ccccc4)cc3)N3CCC[C@@]123	-22%	50µM*	-30%	-26%	-18%	18%
CCCNC(=O)C(NS(=O)(=O)c1ccc2c(c1)c(=O)n(C)c(=O)n2C)c1ccccc1 (centres undefined)	-13%	40µM*	-2%	12%	4%	37%
COc1cccc(CNC(=O)COCc2cc(-c3ccc4c(c3)OCO4)on2)c1	-9%	-5%[59 µM]	-4%	nt	nt	17%
COc1ccccc1CN1CCC2(CC1)CCN(C(=O)c1ccncc1)CC2	nt	-11%[12.7 µM]	nt	-2%	nt	nt
Cc1cc(C)c(NC(=O)C2CCCCN2C)c(C)c1 (centres undefined)	-14%	89µM*	?	-1%	nt	25%
COc1ccc(N2CCN(C(C)C(=O)Nc3nnc(C)s3)CC2)cc1 (centres undefined)	?	56µM*	-16%	-16%	1%	-3%
COc1cc(CNC2CCCCCC2)cc(OC)c1OC	10µM*	18µM*	?	-13%	nt	24%
CN(C)/[N+]([O-])=N/Oc1cc(ON=[N+]([O-])N2CCN(c3ncccn3)CC2)c([N+](=O)[O-])cc1[N+](=O)[O-]	-19%	nt	nt	50µM*	nt	53%
CCC(=O)Nc1c2c(nn1-c1ccccc1)CSC2	-1%	8%	-12%[57.1 µM]	13%	nt	40%
SMILES	JMJD2A Tudor	G9a inh	BAZ2B inh	Sfp PPTase inh	L3MBTL1 block	HP1b binding inh
N[C@@H]1CCN(O)C1=O	nt	nt	nt	-28%	nt	nt
CCOC(=O)CSc1nc2ccc(N)cc2s1	-18%	32µM*	-6%	-13%	nt	28%
CCn1c(CC(=O)Nc2ccc(Cl)c(Cl)c2)nnc1SCc1ccc(Cl)cc1	-17%	-8%[59 µM]	-4%	9%	0%	13%
CCOC(=O)CSC1=NC(=O)/C(=C\c2ccc(Cl)cc2)S1	?	35µM*	-33%	?	-13%	14%
CCn1c2ccccc2c2nnc(SCc3ccc(C(=O)OC)o3)nc21	-22%	?	-26%	32µM*	-26%	26%
NC(N)=NCCC[C@H](NC(=O)c1ccccc1)C(=O)Nc1ccc([N+](=O)[O-])cc1	nt	nt	nt	4%	nt	nt
COc1ccc(NS(=O)(=O)c2ccc3oc(=O)ccc3c2)cc1	4%	nt	-3%	10%	2%	59%
O=S(=O)(Nc1ccc(-c2ccccc2)cc1)c1ccccc1	-12%	nt	nt	nt	nt	5%
CCN(CC)c1ccc(CC(=O)NC(C)Cc2ccccc2)cc1 (centres undefined)	-19%	-24%[59 µM]	?	14%	-4%	-5%
COc1ccc(CNC(=O)Cc2c(C)c3cc4c(C)coc4c(C)c3oc2=O)cc1	-7%	0%[59 µM]	-3%	nt	nt	55%
O=C(CSc1ccc2nnc(-c3ccccn3)n2n1)Nc1nccs1	32µM*	-6%	nt	13%	nt	53%
Cc1ccc2sc(N(CCCN(C)C)C(=O)c3ccc(S(=O)(=O)N(C)C)cc3)nc2c1C	-4%	?	nt	-1%	nt	31%
COCCN1C(=O)C(O)=C(C(C)=O)C1c1ccc(OC)c(OC)c1 (centres undefined)	16µM*	45µM*	?	-11%	3%	11%
